# Measured values: PMC7862700, “An all-to-all approach to the identification of sequence-specific readers for epigenetic DNA modifications on cytosine”
# Tests used:
# Assay in all cases: DAPPL (digital affinity profiling via proximity ligation, sequencing); 10 mM Tris-HCl pH 7.5, 50 mM NaCl, 1 mM DTT, 4% glycerol, room temperature, 30 min; GST-TFs on glutathione beads, 16-mer random dsDNA library, 0.1% formaldehyde crosslink after washing; high values mean tight binding
# Settings in all cases: protein: recombinant; tags: N-terminal GST; dsDNA, one strand shown
# [1] = molecular target: T1, ERF (Homo sapiens, UniProt P50548 1-548)
# T1 sequence: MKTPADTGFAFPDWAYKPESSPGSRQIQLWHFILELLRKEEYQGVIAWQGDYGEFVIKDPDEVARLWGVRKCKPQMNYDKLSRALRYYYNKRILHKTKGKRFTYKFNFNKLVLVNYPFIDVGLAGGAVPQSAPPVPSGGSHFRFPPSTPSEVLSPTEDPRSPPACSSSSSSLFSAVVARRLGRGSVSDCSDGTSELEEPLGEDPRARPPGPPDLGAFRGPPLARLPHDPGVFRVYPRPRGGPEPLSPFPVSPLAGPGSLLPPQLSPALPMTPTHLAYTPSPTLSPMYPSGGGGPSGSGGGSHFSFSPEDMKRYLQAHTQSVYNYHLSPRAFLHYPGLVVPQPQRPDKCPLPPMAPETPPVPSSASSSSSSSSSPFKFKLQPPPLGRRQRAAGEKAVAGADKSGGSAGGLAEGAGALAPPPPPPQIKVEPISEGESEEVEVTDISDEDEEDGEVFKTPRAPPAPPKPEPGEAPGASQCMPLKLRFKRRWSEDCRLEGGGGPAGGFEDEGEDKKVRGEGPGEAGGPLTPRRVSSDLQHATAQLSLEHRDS
# Procedure, shortened: (§1)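 Human transcription factors carrying a GST fusion were produced in yeast, bound to glutathione beads, tagged with DNA barcodes and pooled together with a tag-only sample. Each pool was held with 200 nmole of a random double-stranded 16-mer DNA library in Tris/NaCl/DTT/glycerol buffer for 30 min at room temperature, then washed, crosslinked in 0.1% formaldehyde, proximity-ligated with BsaI/T4 ligase (1 h, 37 °C), PCR-amplified and sequenced on an Illumina NextSeq500. Binding signal is the read frequency of each hexamer for a given factor divided by its frequency in the tag-only sample.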
# [2] = molecular target: T2, ETV3L (Homo sapiens, UniProt Q6ZN32 1-361)
# T2 sequence: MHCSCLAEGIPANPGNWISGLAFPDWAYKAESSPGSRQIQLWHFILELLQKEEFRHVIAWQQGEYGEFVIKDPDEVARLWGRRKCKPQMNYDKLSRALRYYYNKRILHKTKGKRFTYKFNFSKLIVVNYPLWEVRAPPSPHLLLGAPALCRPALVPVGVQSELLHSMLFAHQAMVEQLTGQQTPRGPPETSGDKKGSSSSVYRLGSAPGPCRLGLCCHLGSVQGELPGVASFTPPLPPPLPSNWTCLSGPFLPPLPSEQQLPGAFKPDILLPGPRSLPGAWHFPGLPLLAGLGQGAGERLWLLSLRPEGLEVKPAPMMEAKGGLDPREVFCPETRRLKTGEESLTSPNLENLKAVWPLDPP
# Procedure, shortened: as §1
# [3] = molecular target: T3, ETS2 (Homo sapiens, UniProt P15036 1-469)
# T3 sequence: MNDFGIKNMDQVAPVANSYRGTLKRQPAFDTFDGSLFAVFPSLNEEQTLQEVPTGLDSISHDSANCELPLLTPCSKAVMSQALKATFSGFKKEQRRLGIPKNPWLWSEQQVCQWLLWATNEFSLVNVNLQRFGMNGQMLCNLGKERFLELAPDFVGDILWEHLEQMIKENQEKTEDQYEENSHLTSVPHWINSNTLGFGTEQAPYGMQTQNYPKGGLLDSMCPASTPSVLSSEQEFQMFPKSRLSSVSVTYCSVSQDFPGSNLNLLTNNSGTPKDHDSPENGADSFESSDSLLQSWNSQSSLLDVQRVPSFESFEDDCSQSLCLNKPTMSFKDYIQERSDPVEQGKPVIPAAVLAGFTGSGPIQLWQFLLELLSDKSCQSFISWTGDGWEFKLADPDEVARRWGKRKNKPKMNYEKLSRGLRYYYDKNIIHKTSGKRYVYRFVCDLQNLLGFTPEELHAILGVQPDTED
# Procedure, shortened: as §1
# [4] = molecular target: T4, SPDEF (Homo sapiens, UniProt O95238 1-335)
# T4 sequence: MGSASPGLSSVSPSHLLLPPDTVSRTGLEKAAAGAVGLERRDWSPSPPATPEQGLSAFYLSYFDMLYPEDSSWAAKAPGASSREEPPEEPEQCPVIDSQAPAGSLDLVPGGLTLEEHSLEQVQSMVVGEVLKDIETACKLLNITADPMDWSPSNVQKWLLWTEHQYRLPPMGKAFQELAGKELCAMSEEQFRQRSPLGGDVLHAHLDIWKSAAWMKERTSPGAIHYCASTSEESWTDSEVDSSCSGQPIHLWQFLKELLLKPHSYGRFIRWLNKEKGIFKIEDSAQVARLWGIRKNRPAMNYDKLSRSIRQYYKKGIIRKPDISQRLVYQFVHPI
# Procedure, shortened: as §1
# [5] = molecular target: T5, ETV7 (Homo sapiens, UniProt Q9Y603 1-341)
# T5 sequence: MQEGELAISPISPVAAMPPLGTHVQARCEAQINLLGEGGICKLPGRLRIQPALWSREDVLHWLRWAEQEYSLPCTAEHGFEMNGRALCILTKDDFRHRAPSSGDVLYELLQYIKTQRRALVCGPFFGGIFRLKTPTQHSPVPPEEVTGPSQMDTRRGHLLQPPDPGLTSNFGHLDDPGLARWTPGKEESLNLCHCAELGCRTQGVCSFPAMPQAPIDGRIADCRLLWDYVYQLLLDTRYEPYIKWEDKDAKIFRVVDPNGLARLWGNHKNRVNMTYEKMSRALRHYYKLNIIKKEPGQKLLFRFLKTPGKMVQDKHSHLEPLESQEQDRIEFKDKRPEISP
# Procedure, shortened: as §1
# [6] = molecular target: T6, ELF5 (Homo sapiens, UniProt Q9UKW6-2 1-255)
# T6 sequence: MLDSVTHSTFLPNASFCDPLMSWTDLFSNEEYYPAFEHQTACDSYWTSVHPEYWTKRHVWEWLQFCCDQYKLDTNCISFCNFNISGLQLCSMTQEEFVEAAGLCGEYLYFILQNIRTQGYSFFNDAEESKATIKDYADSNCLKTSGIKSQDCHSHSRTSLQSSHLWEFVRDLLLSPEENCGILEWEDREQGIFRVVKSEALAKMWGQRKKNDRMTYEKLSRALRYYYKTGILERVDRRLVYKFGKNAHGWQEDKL
# Procedure, shortened: as §1
# [7] = molecular target: T7, ETV3 (Homo sapiens, UniProt P41162-2 1-143)
# T7 sequence: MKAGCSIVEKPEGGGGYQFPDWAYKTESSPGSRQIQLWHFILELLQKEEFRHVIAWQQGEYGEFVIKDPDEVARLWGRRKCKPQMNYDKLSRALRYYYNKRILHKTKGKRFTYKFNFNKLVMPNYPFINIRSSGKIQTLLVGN
# Procedure, shortened: as §1
# [8] = molecular target: ETV6 (Homo sapiens, UniProt P41212 1-452)
# Procedure, shortened: as §1
# ETV6, sequence (P41212 whole entry): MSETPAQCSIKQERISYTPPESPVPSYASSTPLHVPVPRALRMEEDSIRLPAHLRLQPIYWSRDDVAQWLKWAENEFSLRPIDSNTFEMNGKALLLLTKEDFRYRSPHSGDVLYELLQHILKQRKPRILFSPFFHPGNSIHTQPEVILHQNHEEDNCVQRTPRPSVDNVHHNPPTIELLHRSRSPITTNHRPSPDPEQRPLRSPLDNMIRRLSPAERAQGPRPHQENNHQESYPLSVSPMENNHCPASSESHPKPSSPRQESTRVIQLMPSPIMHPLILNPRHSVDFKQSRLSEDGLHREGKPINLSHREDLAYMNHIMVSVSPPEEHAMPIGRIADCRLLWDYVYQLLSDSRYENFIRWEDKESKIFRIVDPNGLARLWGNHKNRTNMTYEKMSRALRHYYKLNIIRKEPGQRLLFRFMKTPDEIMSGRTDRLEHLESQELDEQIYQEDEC
Sequence,binding signal [1],binding signal [2],binding signal [3],binding signal [4],binding signal [5],binding signal [6],binding signal [7],binding signal [8]
GCTACC,"1.31 fold enrichment (6-mer frequency, TF over GST control)","1.15 fold enrichment (6-mer frequency, TF over GST control)","1.22 fold enrichment (6-mer frequency, TF over GST control)","1.22 fold enrichment (6-mer frequency, TF over GST control)","1.27 fold enrichment (6-mer frequency, TF over GST control)","1.24 fold enrichment (6-mer frequency, TF over GST control)","1.24 fold enrichment (6-mer frequency, TF over GST control)","1.16 fold enrichment (6-mer frequency, TF over GST control)"
CTACCC,"1.29 fold enrichment (6-mer frequency, TF over GST control)","1.32 fold enrichment (6-mer frequency, TF over GST control)","1.38 fold enrichment (6-mer frequency, TF over GST control)","1.29 fold enrichment (6-mer frequency, TF over GST control)","1.23 fold enrichment (6-mer frequency, TF over GST control)","1.29 fold enrichment (6-mer frequency, TF over GST control)","1.28 fold enrichment (6-mer frequency, TF over GST control)","1.21 fold enrichment (6-mer frequency, TF over GST control)"
GAACCC,"1.03 fold enrichment (6-mer frequency, TF over GST control)","1.19 fold enrichment (6-mer frequency, TF over GST control)","1.13 fold enrichment (6-mer frequency, TF over GST control)","1.17 fold enrichment (6-mer frequency, TF over GST control)","1.16 fold enrichment (6-mer frequency, TF over GST control)","1.14 fold enrichment (6-mer frequency, TF over GST control)","1.07 fold enrichment (6-mer frequency, TF over GST control)","1.21 fold enrichment (6-mer frequency, TF over GST control)"
ACACAT,"1.29 fold enrichment (6-mer frequency, TF over GST control)","1.23 fold enrichment (6-mer frequency, TF over GST control)","1.27 fold enrichment (6-mer frequency, TF over GST control)","1.31 fold enrichment (6-mer frequency, TF over GST control)","1.27 fold enrichment (6-mer frequency, TF over GST control)","1.23 fold enrichment (6-mer frequency, TF over GST control)","1.2 fold enrichment (6-mer frequency, TF over GST control)","1.22 fold enrichment (6-mer frequency, TF over GST control)"
ACCCGC,"1.27 fold enrichment (6-mer frequency, TF over GST control)","1.34 fold enrichment (6-mer frequency, TF over GST control)","1.15 fold enrichment (6-mer frequency, TF over GST control)","1.16 fold enrichment (6-mer frequency, TF over GST control)","1.18 fold enrichment (6-mer frequency, TF over GST control)","1.25 fold enrichment (6-mer frequency, TF over GST control)","1.28 fold enrichment (6-mer frequency, TF over GST control)","1.32 fold enrichment (6-mer frequency, TF over GST control)"
GGCACT,"1.26 fold enrichment (6-mer frequency, TF over GST control)","1.27 fold enrichment (6-mer frequency, TF over GST control)","1.24 fold enrichment (6-mer frequency, TF over GST control)","1.24 fold enrichment (6-mer frequency, TF over GST control)","1.26 fold enrichment (6-mer frequency, TF over GST control)","1.11 fold enrichment (6-mer frequency, TF over GST control)","1.29 fold enrichment (6-mer frequency, TF over GST control)","1.31 fold enrichment (6-mer frequency, TF over GST control)"
GAACTT,"1.56 fold enrichment (6-mer frequency, TF over GST control)","1.58 fold enrichment (6-mer frequency, TF over GST control)","1.61 fold enrichment (6-mer frequency, TF over GST control)","1.61 fold enrichment (6-mer frequency, TF over GST control)","1.62 fold enrichment (6-mer frequency, TF over GST control)","1.96 fold enrichment (6-mer frequency, TF over GST control)","1.69 fold enrichment (6-mer frequency, TF over GST control)","1.73 fold enrichment (6-mer frequency, TF over GST control)"
GGCCTA,"1.19 fold enrichment (6-mer frequency, TF over GST control)","1.15 fold enrichment (6-mer frequency, TF over GST control)","1.19 fold enrichment (6-mer frequency, TF over GST control)","1.29 fold enrichment (6-mer frequency, TF over GST control)","1.26 fold enrichment (6-mer frequency, TF over GST control)","1.13 fold enrichment (6-mer frequency, TF over GST control)","1.3 fold enrichment (6-mer frequency, TF over GST control)","1.17 fold enrichment (6-mer frequency, TF over GST control)"
CTTACG,"1.09 fold enrichment (6-mer frequency, TF over GST control)","1.05 fold enrichment (6-mer frequency, TF over GST control)","1.13 fold enrichment (6-mer frequency, TF over GST control)","1.1 fold enrichment (6-mer frequency, TF over GST control)","1.1 fold enrichment (6-mer frequency, TF over GST control)","1.15 fold enrichment (6-mer frequency, TF over GST control)","1.15 fold enrichment (6-mer frequency, TF over GST control)","1 fold enrichment (6-mer frequency, TF over GST control)"
CCGGTT,"1.82 fold enrichment (6-mer frequency, TF over GST control)","1.94 fold enrichment (6-mer frequency, TF over GST control)","1.96 fold enrichment (6-mer frequency, TF over GST control)","2.99 fold enrichment (6-mer frequency, TF over GST control)","1.77 fold enrichment (6-mer frequency, TF over GST control)","2.37 fold enrichment (6-mer frequency, TF over GST control)","2.05 fold enrichment (6-mer frequency, TF over GST control)","2.19 fold enrichment (6-mer frequency, TF over GST control)"
TGTCCC,"1.26 fold enrichment (6-mer frequency, TF over GST control)","1.18 fold enrichment (6-mer frequency, TF over GST control)","1.41 fold enrichment (6-mer frequency, TF over GST control)","1.34 fold enrichment (6-mer frequency, TF over GST control)","1.46 fold enrichment (6-mer frequency, TF over GST control)","1.44 fold enrichment (6-mer frequency, TF over GST control)","1.2 fold enrichment (6-mer frequency, TF over GST control)","1.28 fold enrichment (6-mer frequency, TF over GST control)"
TATTTC,"1.86 fold enrichment (6-mer frequency, TF over GST control)","2.06 fold enrichment (6-mer frequency, TF over GST control)","2.23 fold enrichment (6-mer frequency, TF over GST control)","2 fold enrichment (6-mer frequency, TF over GST control)","2.2 fold enrichment (6-mer frequency, TF over GST control)","2.66 fold enrichment (6-mer frequency, TF over GST control)","2.23 fold enrichment (6-mer frequency, TF over GST control)","2.54 fold enrichment (6-mer frequency, TF over GST control)"
CCGGCC,"1.06 fold enrichment (6-mer frequency, TF over GST control)","1.19 fold enrichment (6-mer frequency, TF over GST control)","1.05 fold enrichment (6-mer frequency, TF over GST control)","1.38 fold enrichment (6-mer frequency, TF over GST control)","1.16 fold enrichment (6-mer frequency, TF over GST control)","1.22 fold enrichment (6-mer frequency, TF over GST control)","1.24 fold enrichment (6-mer frequency, TF over GST control)","1.11 fold enrichment (6-mer frequency, TF over GST control)"
TAAATC,"1.24 fold enrichment (6-mer frequency, TF over GST control)","1.29 fold enrichment (6-mer frequency, TF over GST control)","1.33 fold enrichment (6-mer frequency, TF over GST control)","1.33 fold enrichment (6-mer frequency, TF over GST control)","1.22 fold enrichment (6-mer frequency, TF over GST control)","1.15 fold enrichment (6-mer frequency, TF over GST control)","1.18 fold enrichment (6-mer frequency, TF over GST control)","1.29 fold enrichment (6-mer frequency, TF over GST control)"
CCGTAC,"1.39 fold enrichment (6-mer frequency, TF over GST control)","1.25 fold enrichment (6-mer frequency, TF over GST control)","1.32 fold enrichment (6-mer frequency, TF over GST control)","1.41 fold enrichment (6-mer frequency, TF over GST control)","1.32 fold enrichment (6-mer frequency, TF over GST control)","1.46 fold enrichment (6-mer frequency, TF over GST control)","1.36 fold enrichment (6-mer frequency, TF over GST control)","1.33 fold enrichment (6-mer frequency, TF over GST control)"
